Measured values from PubChem BioAssay.
Calls of active or inactive are those of the source. Unless noted, no rule for the calls is given here.

How the values were obtained:
[1] = tested on: Wnt5a (protein binding on small-molecule microarray); experiment: Wnt5a binders on small-molecule microarray, primary screen, biophysical, 635/667 nm fluorescence (AID 1142); conditions: 635 nm fluorescence, higher = more signal;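 also: fluorescence read at 667 nm with signal to noise per printed feature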
[2] = cell viability in Huh7 cells, primary screen, cytotoxicity control for HCV replication inhibitor project, CellTiter-Glo luminescence, basal, 48 h (AID 1143); conditions: Huh7 HCV replicon, higher = more signal, called active from +8 up or from −8 down;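 also: Huh7 hepatoma cells carrying a hepatitis C replication reporter with no stimulus; test concentration not given here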
[3] = P. aeruginosa biofilm formation inhibitors, primary screen, PAO1 strain, BacTiter-Glo luminescence, LB-PBS (AID 1144); conditions: 12 h, higher = more signal
[4] = CREB reporter modulators without forskolin, primary screen, cell-based, PC12, CRE-LacZ reporter, unstimulated (AID 1145); conditions: no forskolin, luminescence, 4.5 h, higher = more signal, called active from +8 up or from −8 down
[5] = CREB reporter modulators under forskolin, primary screen, cell-based, PC12, CRE-LacZ reporter, forskolin-stimulated (AID 1146); conditions: luminescence, 4.5 h, higher = more signal, called active from +8 up or from −8 down;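 also: PC12 cells with 6xCRE LacZ reporter stimulated by forskolin 10 µM; beta-galactosidase reporter signal reflecting CREB driven transcription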
[6] = biological target: Streptavidin (Streptomyces avidinii) (UniProt P22629); experiment: streptavidin binders on small-molecule microarray, primary screen, artefact control for SMM compound annotation, biophysical, 635/667 nm fluorescence (AID 1147); conditions: streptavidin binding, higher = more signal;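 also: signal reflects streptavidin binding to arrayed compounds as a control protein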
[7] = small-molecule binders of probe aInhba, primary screen, biochemical, small-molecule microarray, 635/667 nm fluorescence (AID 1148); conditions: higher = more signal;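 also: score merges 667nm spot fluorescence with signal-to-noise for antibody binding to printed compounds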
[8] = biological target: Torsin-1A (Homo sapiens) (UniProt O14656); experiment: torsin A binders from cell lysate, primary screen, small-molecule microarray, wild-type, 635/667 nm (AID 1149); conditions: COS7 hTOR1A-WT lysate, 635 nm fluorescence, higher = more signal
[9] = biological target: Torsin-1A (Homo sapiens) (UniProt O14656); experiment: small-molecule binders of mutant TOR1A in lysate, primary screen, cell lysate, small-molecule microarray, COS7 lysate, 635/667 nm fluorescence (AID 1150); conditions: COS7 hTOR1A mutant lysate, 635 nm fluorescence, higher = more signal;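 also: score pools 667 nm emission and signal to noise measuring lysate protein binding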
[10] = tested on: Sonic hedgehog protein (Shh); experiment: small-molecule binders of Shh protein, primary screen, biochemical, small-molecule microarray, 635/667 nm fluorescence (AID 1151); conditions: small-molecule microarray binding, 635 nm fluorescence; higher = more signal;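 also: Shh protein binding to compounds spotted on small-molecule microarray slides; score combines spot fluorescence intensity with signal-to-noise across triplicate slides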
[11] = E. coli DRC41 culture turbidity changes, primary screen, E. coli filamentation inducer project, strain DRC41, OD650, 48 h (AID 1152);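 also: E. coli MC1000 strain DRC41 lacking acrAB efflux pump and sulA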; conditions: E. coli DRC41 (acrAB sulA), higher = more signal, called active from +8 up or from −8 down
[12] = small-molecule binders of probe aLefty1, primary screen, biochemical, small-molecule microarray, 635/667 nm fluorescence (AID 1153); conditions: higher = more signal;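 also: score merges spot fluorescence with signal-to-noise ratio from the scanned slide images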
[13] = PSAC antagonists in infected red cells, primary screen, cell-based, P. falciparum Indochina, OD700, 1 h (AID 1154); conditions: P. falciparum Indochina infected RBC osmotic lysis, higher = more signal, called active from +8 up or from −8 down
[14] = PSAC antagonists in infected red cells, primary screen, cell-based, P. falciparum Indochina, OD700, 2 h (AID 1155);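 also: lysis reports solute entry through the parasite surface anion channel PSAC; channel blockers reduce lysis of infected cells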; conditions: P. falciparum Indochina infected erythrocytes, osmotic lysis OD700; higher = more signal, called active from +8 up or from −8 down
[15] = osmotic lysis modulators in infected erythrocytes, primary screen, PSAC antagonist project, cell-based, P. falciparum Indochina, OD700, 3 h (AID 1156); conditions: higher = more signal, called active from +8 up or from −8 down
[16] = PSAC antagonists in infected red cells, primary screen, cell-based, P. falciparum Indochina, OD700, 18 h (AID 1157); conditions: P. falciparum Indochina infected erythrocytes, osmotic lysis OD700, 18 h; higher = more signal, called active from +8 up or from −8 down
[17] = modulators of S6 phosphorylation in cells, primary screen, cell-based, A549, cytoblot, luminescence, serum-stimulated (AID 1158); conditions: A549 phospho-S6 cytoblot, 5 h, higher = more signal;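 also: serum-stimulated A549 lung adenocarcinoma cells; signal is phosphorylated S6 detected by cytoblot immunostaining with HRP secondary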
[18] = biological target: NADPH oxidase 2 (Homo sapiens) (UniProt P04839); experiment: NOX2-dependent H2O2 signal modulators, primary screen, NOX inhibitor project, cell-based, HEK293-NOX2, PMA-stimulated, Amplex Red fluorescence (AID 1159); conditions: 45 min, higher = more signal, called active from +8 up or from −8 down; also: test concentration not given here
[19] = biological target: NADPH oxidase 4 (Homo sapiens) (UniProt Q9NPH5); experiment: NOX4-dependent H2O2 signal modulators, primary screen, NOX inhibitor project, cell-based, HEK293-NOX4, tetracycline-induced, Amplex Red fluorescence (AID 1160); conditions: 45 min, higher = more signal, called active from +8 up or from −8 down
[20] = biological target: NADPH oxidase 5 (Homo sapiens) (UniProt Q96PH1); experiment: NOX5-dependent H2O2 signal modulators, primary screen, NOX inhibitor project, cell-based, HEK293-NOX5, Amplex Red fluorescence (AID 1161); conditions: HEK293-NOX5, ionomycin, 45 min, higher = more signal
Sequence of NADPH oxidase 5 (Homo sapiens) (Q96PH1 whole entry, looked up): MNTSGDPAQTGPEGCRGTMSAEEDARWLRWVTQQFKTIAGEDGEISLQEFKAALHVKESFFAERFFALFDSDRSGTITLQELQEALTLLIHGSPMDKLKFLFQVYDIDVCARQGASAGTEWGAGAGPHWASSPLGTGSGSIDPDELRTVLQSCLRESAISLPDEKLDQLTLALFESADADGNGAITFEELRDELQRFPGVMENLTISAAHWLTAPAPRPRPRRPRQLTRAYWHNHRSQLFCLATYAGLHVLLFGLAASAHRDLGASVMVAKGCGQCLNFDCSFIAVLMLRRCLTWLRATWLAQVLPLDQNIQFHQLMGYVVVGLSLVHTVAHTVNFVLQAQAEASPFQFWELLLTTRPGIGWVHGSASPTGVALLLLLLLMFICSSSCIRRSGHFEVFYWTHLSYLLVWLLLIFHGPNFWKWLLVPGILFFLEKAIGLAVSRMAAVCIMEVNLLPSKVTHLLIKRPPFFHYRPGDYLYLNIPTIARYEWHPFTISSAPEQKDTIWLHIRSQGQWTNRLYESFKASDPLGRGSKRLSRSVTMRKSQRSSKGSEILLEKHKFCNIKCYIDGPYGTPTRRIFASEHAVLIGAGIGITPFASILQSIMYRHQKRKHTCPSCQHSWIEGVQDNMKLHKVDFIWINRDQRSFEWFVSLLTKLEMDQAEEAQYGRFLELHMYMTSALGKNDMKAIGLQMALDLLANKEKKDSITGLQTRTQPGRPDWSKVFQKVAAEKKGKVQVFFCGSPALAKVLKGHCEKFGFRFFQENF

Sequence of NADPH oxidase 2 (Homo sapiens) (P04839 whole entry, looked up): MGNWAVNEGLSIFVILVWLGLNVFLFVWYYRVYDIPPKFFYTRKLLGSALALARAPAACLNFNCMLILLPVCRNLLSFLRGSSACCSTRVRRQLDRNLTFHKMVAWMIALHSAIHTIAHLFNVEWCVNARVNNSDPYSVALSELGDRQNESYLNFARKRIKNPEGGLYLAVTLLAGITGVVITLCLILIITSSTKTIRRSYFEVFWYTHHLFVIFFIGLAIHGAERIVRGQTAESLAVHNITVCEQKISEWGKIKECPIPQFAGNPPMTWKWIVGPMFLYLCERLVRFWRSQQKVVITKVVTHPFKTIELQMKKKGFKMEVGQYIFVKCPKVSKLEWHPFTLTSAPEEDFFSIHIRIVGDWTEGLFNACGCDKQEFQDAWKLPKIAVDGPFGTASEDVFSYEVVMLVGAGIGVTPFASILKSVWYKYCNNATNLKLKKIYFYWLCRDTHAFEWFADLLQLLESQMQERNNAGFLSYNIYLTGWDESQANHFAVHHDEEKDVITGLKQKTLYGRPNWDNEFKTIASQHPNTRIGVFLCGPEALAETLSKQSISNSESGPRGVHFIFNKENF
Sequence of Torsin-1A (Homo sapiens) (O14656 whole entry, looked up): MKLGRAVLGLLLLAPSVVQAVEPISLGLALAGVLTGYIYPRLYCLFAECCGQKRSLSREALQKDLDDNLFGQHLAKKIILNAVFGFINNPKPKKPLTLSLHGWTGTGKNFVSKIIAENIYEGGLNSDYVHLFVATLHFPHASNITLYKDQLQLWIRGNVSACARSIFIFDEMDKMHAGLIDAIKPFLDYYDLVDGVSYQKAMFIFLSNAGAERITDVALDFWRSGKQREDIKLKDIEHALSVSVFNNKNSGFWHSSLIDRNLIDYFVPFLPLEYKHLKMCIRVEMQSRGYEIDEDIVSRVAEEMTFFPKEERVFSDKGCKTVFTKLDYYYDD
Sequence of NADPH oxidase 4 (Homo sapiens) (Q9NPH5 whole entry, looked up): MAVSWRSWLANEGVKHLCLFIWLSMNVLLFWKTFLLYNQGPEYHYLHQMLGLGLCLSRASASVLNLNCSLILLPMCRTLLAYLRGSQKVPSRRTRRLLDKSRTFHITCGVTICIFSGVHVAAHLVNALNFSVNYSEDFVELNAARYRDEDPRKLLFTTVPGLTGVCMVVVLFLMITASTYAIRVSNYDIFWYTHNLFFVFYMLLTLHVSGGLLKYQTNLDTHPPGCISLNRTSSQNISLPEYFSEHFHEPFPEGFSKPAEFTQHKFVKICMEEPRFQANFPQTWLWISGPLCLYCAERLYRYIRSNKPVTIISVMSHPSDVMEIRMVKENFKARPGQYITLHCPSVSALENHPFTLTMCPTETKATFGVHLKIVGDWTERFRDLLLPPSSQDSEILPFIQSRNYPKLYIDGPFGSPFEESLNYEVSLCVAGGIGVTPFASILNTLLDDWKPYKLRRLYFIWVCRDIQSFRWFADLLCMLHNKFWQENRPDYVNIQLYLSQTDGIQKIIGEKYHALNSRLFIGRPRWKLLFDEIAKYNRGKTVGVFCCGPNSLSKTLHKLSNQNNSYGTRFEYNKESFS
Sequence of Streptavidin (Streptomyces avidinii) (P22629 whole entry, looked up): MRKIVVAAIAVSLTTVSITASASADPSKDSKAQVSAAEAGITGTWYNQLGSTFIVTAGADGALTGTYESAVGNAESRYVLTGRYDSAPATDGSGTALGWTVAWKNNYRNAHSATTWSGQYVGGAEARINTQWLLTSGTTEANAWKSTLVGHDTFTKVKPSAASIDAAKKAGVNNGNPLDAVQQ

Row | SMILES | composite z-score [1] | z-score [2] | z-score [3] | z-score [4] | z-score [5] | composite z-score [6] | composite z-score [7] | composite z-score [8] | composite z-score [9] | composite z-score [10] | z-score [11] | composite z-score [12] | z-score [13] | z-score [14] | z-score [15] | z-score [16] | z-score [17] | z-score [18] | z-score [19] | z-score [20]
1 | O=C1C2C=CC(C(O)c3c(F)cccc3Cl)N(Nc3ccccc3F)C2C(=O)N1c1ccccc1 (stereo not given) | 0.185 | 1.04 (inactive) | -0.563 (inactive) | 0.243 (inactive) | -0.0389 (inactive) | 0.396 | 0.143 | 0.0354 | 0.301 | -0.356 | -0.775 (inactive) | 0.19 | 6.75 (inactive) | 1.57 (inactive) | 0.303 (inactive) | 1.1 (inactive) | -0.514 | -1.43 (inactive) | -4.43 (inactive) | -2.84
2 | COC(=O)[C@@]1(Cc2ccc(OC)cc2)[C@H]2c3cc(C(=O)N4CCCC4)n(CCc4ccc(O)c(O)c4)c3C[C@H]2CN1C(=O)c1ccccc1 | -0.0111 | -1.27 (inactive) | -0.128 (inactive) | 1.54 (inactive) | 0.706 (inactive) | 0.27 | 0.147 | -0.252 | 0.641 | -0.349 | -1.84 (inactive) | 0.378 | 5.39 (inactive) | 0.451 (inactive) | 2.1 (inactive) | 0.912 (inactive) | 0.198 | -3.75 (inactive) | -8.38 (active) | -7.92
3 | O=C1[C@@]23C=C(Br)[C@H](C[C@@H]2COC3)[C@]12CO2 | -0.139 | -0.38 (inactive) | -0.00184 (inactive) | 1.04 (inactive) | 1.78 (inactive) | -1.08 | -0.204 | -0.672 | -0.666 | -0.0003 | -0.508 (inactive) | 0.151 | 0.483 (inactive) | -0.0352 (inactive) | -0.103 (inactive) | -0.334 (inactive) | 0.424 | 0.447 (inactive) | -1.92 (inactive) | -4.05
4 | COc1ccc(-c2cc3c(c(Cc4ccccc4)n2)[Si](C(C)C)(C(C)C)OC3)cn1 | -0.153 | -1.03 (inactive) | 0.2 (inactive) | -0.141 (inactive) | 0.877 (inactive) | -0.32 | -0.215 | -0.0113 | -0.729 | -0.093 | -1.28 (inactive) | -0.0099 | 2.28 (inactive) | 0.139 (inactive) | -0.709 (inactive) | 0.408 (inactive) | 0.0758 | -1.62 (inactive) | -0.121 (inactive) | -2.02
5 | COC(=O)[C@@]1(Cc2ccc(OC)cc2)[C@H]2c3cc(C(=O)N4CCCC4)n(CCSCCO)c3C[C@H]2CN1C(=O)c1ccccc1 | 0.631 | -0.974 (inactive) | 0.58 (inactive) | 1.34 (inactive) | 1.82 (inactive) | 0.532 | 0.257 | 0.396 | 1.45 | -0.623 | -1.34 (inactive) | 0.399 | 2.07 (inactive) | 0.142 (inactive) | -0.0464 (inactive) | 0.667 (inactive) | -0.0335 | 0.354 (inactive) | -1.04 (inactive) | -0.201
6 | C=C(C(=O)CC[C@H](OC(C)=O)c1ccccc1OCCO)C(C)C | -0.138 | -8.56 (active) | -0.679 (inactive) | 9.01 (active) | -0.422 (inactive) | -0.455 | -0.188 | 0.229 | -0.752 | 2.19 | 0.0974 (inactive) | -0.147 | 2.27 (inactive) | 2.54 (inactive) | -4.78 (inactive) | -0.431 (inactive) | 0.66 | -5.71 (inactive) | -2.22 (inactive) | -3.36
7 | C=CC[C@]1(C(N)=O)COC(c2ccc(OCCCO)cc2)=N1 | 0.469 | -1.33 (inactive) | -0.151 (inactive) | 0.0359 (inactive) | 0.127 (inactive) | -0.266 | 0.027 | 1 | 1.18 | 0.395 | 1.3 (inactive) | 0.269 | 3.06 (inactive) | 0.167 (inactive) | 0.111 (inactive) | 0.322 (inactive) | 0.537 | -2.3 (inactive) | 0.13 (inactive) | -0.131
8 | COc1ccc(CCNC(=O)[C@@]2(c3ccc([N+](=O)[O-])cc3)CC(=O)N(CC34CC5CC(CC(C5)C3)C4)[C@@H]2c2ccc(CO)cc2I)cc1 | 0.522 | -5.87 (inactive) | -1.53 (inactive) | 0.378 (inactive) | -0.107 (inactive) | -0.0522 | -0.443 | 0.292 | 1.05 | 1.75 | 0.655 (inactive) | -0.223 | 16.3 (active) | 3.25 (inactive) | 3.61 (inactive) | 0.838 (inactive) | 3.37 | 0.675 (inactive) | -4.2 (inactive) | -3.66
9 | COCC(=C=CC[C@@H](O)c1ccc(OCCO)cc1)C[C@@H](O)c1ccccn1 | 0.117 | 0.0073 (inactive) | 0.0661 (inactive) | -0.0602 (inactive) | 2.62 (inactive) | 0.556 | 0.0001 | 0.0308 | -0.467 | 1.04 | -0.125 (inactive) | -0.0061 | 6.36 (inactive) | 0.848 (inactive) | -0.315 (inactive) | 0.429 (inactive) | -0.577 | -0.0904 (inactive) | 0.654 (inactive) | 0.177
